Test results published in PubChem BioAssay (NCI).
Compounds without any hit were thinned out: in the full panel of roughly 79,000, 15% have a hit. Unmarked numbers belong to inactive results. Calls of active or inactive are those of the source. No stated cut-off is given here; in the data, active means growth inhibition above about 70%; inactive means the rest.

Key:
[1] = NCI Yeast Anticancer Drug Screen. Data for the rad50 strain (AID 155);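 further: 0% = growth of vehicle-only cultures of the same strain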; details: S. cerevisiae rad50 strain growth inhibition, stronger effect = higher value
In short: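 Vehicle-treated cultures provide the reference for the growth inhibition reported for compound-exposed, repair-deficient yeast.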

[2] = NCI Yeast Anticancer Drug Screen. Data for the mec2-1 strain (AID 157); details: S. cerevisiae mec2-1 strain, stronger effect = higher value
In short: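 mec2-1 yeast strain, carrying an alteration in DNA damage repair or cell cycle control, was exposed to compounds; growth inhibition was measured relative to vehicle-treated controls.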

[3] = NCI Yeast Anticancer Drug Screen. Data for the sgs1 mgt1 strain (AID 161);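 further: 0% = growth of cultures given vehicle only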; details: S. cerevisiae sgs1 mgt1 strain, stronger effect = higher value
In short: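 Yeast cells carrying a defined DNA-repair defect were exposed to test compounds. Growth inhibition was measured relative to vehicle-treated controls.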

[4] = NCI Yeast Anticancer Drug Screen. Data for the cln2 rad14 strain (AID 165);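 further: 0% = growth equal to vehicle treated cultures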; details: S. cerevisiae cln2 rad14 strain, stronger effect = higher value
In short: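 Yeast carrying cln2 and rad14 alterations (cell cycle control and DNA damage repair) were exposed to compounds. Growth inhibition was measured against vehicle-treated controls.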

[5] = NCI Yeast Anticancer Drug Screen. Data for the bub3 strain (AID 167); details: S. cerevisiae bub3 mutant strain, stronger effect = higher value
In short: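 Mutant yeast screening strain plus compound; vehicle-treated cultures serve as the 0% inhibition reference.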

[6] = NCI Yeast Anticancer Drug Screen. Data for the mlh1 rad18 strain (AID 175); details: S. cerevisiae mlh1 rad18 strain growth inhibition, stronger effect = higher value
In short: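 Growth inhibition of the yeast strain was measured after compound exposure and expressed relative to vehicle-treated controls. The strain carries defined defects in DNA damage repair.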

[7] = at 5.0 µM (retest, dose inferred, filed as 0.5)
[8] = at 50.0 µM (retest, dose inferred, filed as 5.0)

| SMILES | growth inhibition [1, 7] | growth inhibition [1, 8] | growth inhibition ([1]; at 50.0 µM) | growth inhibition [2, 7] | growth inhibition [2, 8] | growth inhibition ([2]; at 50.0 µM) | growth inhibition [3, 7] | growth inhibition [3, 8] | growth inhibition ([3]; at 50.0 µM) | growth inhibition [4, 7] | growth inhibition [4, 8] | growth inhibition ([4]; at 50.0 µM) | growth inhibition [5, 7] | growth inhibition [5, 8] | growth inhibition ([5]; at 50.0 µM) | growth inhibition [6, 7] | growth inhibition [6, 8] | growth inhibition ([6]; at 50.0 µM) |
| --- | --- | --- | --- | --- | --- | --- | --- | --- | --- | --- | --- | --- | --- | --- | --- | --- | --- | --- |
| OCCN1c2ccccc2Sc2ccc(Cl)cc21 | -1% | 97% (active) | 89.3% (active) | -18% | 98% (active) | 92% (active) | -14% | 40% | 90.8% (active) | 30% | 98% (active) | 86.8% (active) | 1% | 97% (active) | 91.3% (active) | 12% | 98% (active) | 88.5% (active) |
| ClC1CC[N-]CC1.ClC1CC[N-]CC1.[Cl][Pt+2]([Cl])([Cl])[Cl] | 50% | 96% (active) | 89.5% (active) | 42% | 98% (active) | 90.9% (active) | 58% | 98% (active) | 90.2% (active) | 36% | 98% (active) | 87.4% (active) | 64% | 98% (active) | 93% (active) | 35% | 96% (active) | 91.7% (active) |
| Nc1ccc2c(c1)S(=O)(=O)c1cc(O)ccc1O2 | 23% | 18% | 32.9% | 10% | 20% | -26.8% | 13% | 25% | -22.6% | 11% | 24% | -4.55% | 21% | 28% | -15.2% | 8% | 5% | -71% |
| CC(=O)Nc1nnc(-c2coc3ccccc3c2=O)s1 | 7% | 0% | 50.9% | 4% | 3% | 6.25% | 1% | -3% | 20.4% | 9% | 1% | 10.7% | 4% | 1% | 15.4% | 2% | -4% | 12.1% |
| Cc1c(N)nc(C2CC(=O)N2CC(N)C(N)=O)nc1C(=O)NC(C(=O)NC(C)C(O)C(C)C(=O)NC(C(=O)NCCc1nc(-c2nc(C(=O)NCCCNC3CCCC3)cs2)cs1)C(C)O)C(OC1OC(CO)C(O)C(O)C1OC1OC(CO)C(O)C(OC(N)=O)C1O)c1cnc[nH]1 (configuration not stated) | 98% (active) | 99% (active) | 92.2% (active) | 97% (active) | 99% (active) | 93.3% (active) | 96% (active) | 98% (active) | 93.5% (active) | 93% (active) | 97% (active) | 88.3% (active) | 97% (active) | 98% (active) | 93.5% (active) | 98% (active) | 99% (active) | 92% (active) |
| CC(C)=CC[P+](CCCCCC[P+](CC=C(C)C)(c1ccccc1)c1ccccc1)(c1ccccc1)c1ccccc1 | -4% | 9% | 31.6% | -1% | 9% | 40.8% | -3% | 27% | 59.5% | -5% | 16% | 4.75% | -3% | 15% | 48.3% | -1% | 27% | 89.2% (active) |
| CCCC(=O)c1ccc(OC)cc1 | 0% | 28% | 41.9% | 1% | 70% (active) | -11.3% | 0% | 13% | 14.9% | 1% | 10% | 17.6% | -6% | 98% (active) | 20.9% | -1% | 61% | 6.25% |
| CC1=CC(O)(c2ccc(-c3ccccc3Cl)cc2)OC1=O (configuration not stated) | -8% | 90% (active) | 90.2% (active) | 0% | 96% (active) | 94.8% (active) | -1% | 88% (active) | 92.1% (active) | -19% | 87% (active) | 90.9% (active) | -11% | 95% (active) | 89.3% (active) | -9% | 94% (active) | 96.3% (active) |
| O=[N+]([O-])/C=C/c1cc2c(ccc3ccccc32)[nH]1 | 61% | 98% (active) | 82.7% (active) | 94% (active) | 95% (active) | 92.2% (active) | 88% (active) | 98% (active) | 94.5% (active) | 37% | 92% (active) | 93.3% (active) | 96% (active) | 98% (active) | 90.7% (active) | 87% (active) | 97% (active) | 89% (active) |
| CCc1ccccc1NC(=O)C(=O)CC(=O)c1ccc(Cl)s1 | 1% | 1% | 45.1% | -2% | -40% | 2.6% | -1% | 2% | 6.85% | -2% | 6% | 26.2% | 2% | 1% | -9.55% | 0% | 5% | -0.1% |
| CN(C)CC(O)c1cc(-c2ccc(Cl)c(Cl)c2)nc2c(Cl)cc(Cl)cc12 (configuration not stated) | 3% | 98% (active) | 97.8% (active) | -3% | 99% (active) | 98.5% (active) | -9% | 99% (active) | 98.5% (active) | -4% | 97% (active) | 98.2% (active) | 0% | 75% (active) | 98.3% (active) | 1% | 98% (active) | 98% (active) |
| COc1ccc2ccc(=O)oc2c1CC=C(C)C | 88% (active) | 98% (active) | 46.5% | 13% | 99% (active) | 37.6% | 6% | 99% (active) | 72.5% (active) | 7% | 98% (active) | -9.6% | 14% | 98% (active) | 62% | 13% | 98% (active) | 31.5% |
| Cc1cccc(NC(=O)CCc2ccc(Cl)cc2)n1 | 2% | 1% | 6.3% | -17% | -6% | 2.55% | 2% | 13% | 0.2% | -6% | -15% | 41.8% | -1% | 0% | 9.9% | 8% | -7% | -2.8% |
| CCOc1nc(N)nc(C)c1N=Nc1ccc(Cl)cc1 | 16% | 76% (active) | 95.5% (active) | 4% | 58% | 67.7% | 14% | 75% (active) | 91.9% (active) | -5% | 35% | 74.8% (active) | -1% | 19% | 97.3% (active) | 25% | 88% (active) | 89.6% (active) |
| CCCCCCCCCCCC(=O)OCCOP(=O)(OCC)OCC | -1% | 91% (active) | 87.2% (active) | 2% | 98% (active) | 20.9% | 4% | 99% (active) | 96.5% (active) | -4% | 97% (active) | 74.7% (active) | -1% | 97% (active) | -9.15% | -1% | 98% (active) | 79.2% (active) |
| O=S(=O)(NC(=S)Nc1ccccc1)c1ccc(Br)cc1 | -4% | 24% | 42.9% | -3% | 50% | 47.1% | 7% | 53% | 37.5% | -1% | 2% | 79.5% (active) | -3% | 42% | 67.8% | 21% | 68% | 65.8% |
| CC[N+]1(C)CCC(O)(c2ccc(Cl)c(Cl)c2)C(C(=O)c2ccc(Cl)c(Cl)c2)C1 (configuration not stated) | 15% | 99% (active) | 99.4% (active) | 4% | 100% (active) | 99.6% (active) | 11% | 99% (active) | 99% (active) | 6% | 99% (active) | 99.5% (active) | 13% | 100% (active) | 98.8% (active) | 7% | 100% (active) | 99.6% (active) |
| NC(=S)N/N=C/c1cn(CCCl)c2ccccc12 | 7% | 30% | 57.5% | -49% | 49% | 19.8% | -17% | 63% | 62.9% | 2% | 59% | 42.9% | -11% | 56% | 24.1% | -32% | 35% | 45.9% |
| C=C(CN1CCOCC1)C(=O)c1ccccc1 | -23% | 66% | 74.5% (active) | 18% | 80% (active) | 90.2% (active) | 8% | 73% (active) | 85.5% (active) | -16% | 24% | 60.9% | 3% | 72% (active) | 91% (active) | -13% | 92% (active) | 95% (active) |
